The target of one experiment is Albumin (Bos taurus) (UniProt P02769). Briefly: bovine serum albumin binders on microarray, profiling panel, artefact control for SMM control protein annotation, biochemical, small-molecule microarray, Alexa647 label, 635/667 nm fluorescence (AID 1118).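 Also: score merges 667 nm emission intensity and signal-to-noise per printed compound spot.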 To be noted: BSA-A647 binding, fluorescence 635 nm, higher = more signal.
Experiment [1] can be described thus: small-molecule microarray binders of probe aXIP, primary screen, biochemical, NeuroSMM set, 635/667 nm fluorescence (AID 1119).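 Also: probe is the protein aXip251-270 applied at 1 µg/mL to compound-printed slides; binding of probe to printed compounds measured as 667 nm fluorescence plus signal to noise.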 Particulars: higher = more signal, called active from +8 up or from −8 down.
Experiment [2] can be described thus: small-molecule binders of probe aNOTCH3, primary screen, biochemical, small-molecule microarray, 635/667 nm fluorescence (AID 1120).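 Also: probe is a biotin-tagged antibody raised against NOTCH3 rather than NOTCH3 protein; score merges spot fluorescence near 667 nm with spot signal to noise.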 To be noted: higher = more signal.
Experiment [3] in a line: small-molecule binders of probe aNOTCH2, primary screen, biochemical, small-molecule microarray, 635/667 nm fluorescence (AID 1121).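 Also: score merges feature fluorescence read at 667 nm with its signal to noise.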 To be noted: higher = more signal.
In experiment [4] the target is Carbonic anhydrase 2 (Homo sapiens) (UniProt P00918). Briefly: CAII small-molecule binders, profiling panel, biochemical, small-molecule microarray, Alexa647-labelled CAII (AID 1122). To be noted: CAII-A647 binding fluorescence, higher = more signal.
Experiment [5] in a line: COS7 lysate on small-molecule microarray, probe aHis, 635 nm (AID 1123).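 Also: z-score combines 667nm fluorescence intensity with signal-to-noise per printed compound spot.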 Particulars: COS7 cell lysate, fluorescence, higher = more signal.
Experiment [6] is described as follows: compound binding in COS7 lysate, probe aLAP1, primary screen, cell lysate, small-molecule microarray (AID 1124).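 Also: lysate comes from COS7 cells expressing LAP1 and is applied at 0.3 µg/mL; score merges spot fluorescence near 667 nm with signal-to-noise over triplicate slides.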 To be noted: probe aLAP1, fluorescence, higher = more signal.
In another experiment the test system is Sam68 (KHDRBS1). Briefly: Sam68 small-molecule binders, primary screen, biochemical, small-molecule microarray, 635 nm fluorescence (AID 1125).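 Also: score merges 667 nm channel intensity with signal to noise over triplicate slides.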 Particulars: small-molecule microarray binding, higher = more signal.
For experiment [7], the system named is Chordin-like protein 2 (CHRDL2). Briefly: CHRDL2 small-molecule binders, primary screen, biochemical, small-molecule microarray, 635 nm fluorescence (AID 1126).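 Also: printed compound slides probed with Chrdl2 protein at 4 µg/mL for 1 h at 4 C; score merges 667 nm emission intensity with signal to noise over three replicate slides.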 Particulars: small-molecule microarray binding, fluorescence 635 nm; higher = more signal.
Experiment [8] addresses Concanavalin-A (Canavalia ensiformis) (UniProt P02866). Briefly: ConA small-molecule binders, primary screen, artefact control for SMM control protein annotation, biochemical, small-molecule microarray, Alexa647 label, 635 nm (AID 1127).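 Also: z combines 667 nm emission intensity with signal-to-noise across three replicate slides.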 Particulars: ConA-A647 binding fluorescence, higher = more signal.
Experiment [9] can be described thus: anti-His antibody binders, primary screen, artefact control for SMM control protein annotation, biochemical, small-molecule microarray, 635 nm fluorescence (AID 1128).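 Also: score merges feature fluorescence with signal-to-noise for each printed compound spot.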 To be noted: anti-His Alexa647 antibody binding, higher = more signal.
For experiment [10], the system named is Human papillomavirus type 1a E7 protein (residues 1-88). Briefly: HPV1a E7 small-molecule binders, primary screen, biochemical, small-molecule microarray, residues 1-88, 635 nm (AID 1129). Particulars: small-molecule microarray binding, fluorescence 635 nm; higher = more signal.
The target of experiment [11] is Focal adhesion kinase 1 (Homo sapiens) (UniProt Q05397). Briefly: small-molecule microarray binders of FAK, primary screen, biochemical, 635/667 nm fluorescence, BSA, DTT (AID 1130).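 Also: composite of spot emission at 667 nm and signal to noise over triplicate slides.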 Particulars: PTK2 binding, 635 nm fluorescence, higher = more signal.
The test system of experiment [12] is Fibrinogen (Alexa647-labelled). Briefly: fibrinogen binders on compound microarrays, profiling panel, artefact control for SMM control-protein annotation, biochemical, small-molecule microarray, 635/667 nm fluorescence (AID 1131).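 Also: z-score merges 667 nm fluorescence with per-spot signal-to-noise over triplicate slides.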 To be noted: fibrinogen-A647 binding fluorescence, higher = more signal.
Experiment [13] has as its target Follistatin (Homo sapiens) (UniProt P19883). Briefly: follistatin binders on small-molecule microarrays, primary screen, biochemical, small-molecule microarray, 635/667 nm fluorescence (AID 1132). Particulars: FST binding, 635 nm fluorescence, higher = more signal.
Experiment [14] addresses Fibroblast growth factor 2 (Homo sapiens) (UniProt P09038). Briefly: FGF2 binders on small-molecule microarrays, primary screen, biochemical, small-molecule microarray, 635/667 nm fluorescence (AID 1133). Particulars: small-molecule microarray binding, FGF2, fluorescence 635/667; higher = more signal.
Experiment [15] in a line: mitochondrial membrane potential change in A549 cells, profiling panel, cell-based, JC-1 fluorescence, basal, 24 h, 100 nL (AID 1138).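 Also: A549 lung adenocarcinoma cells under basal conditions with no added stimulus; test concentration not given here.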 Particulars: higher = more signal.
The next experiment concerns Lefty1. Briefly: Lefty1 binders on small-molecule microarrays, primary screen, biochemical, small-molecule microarray, 635/667 nm fluorescence (AID 1139). Particulars: small-molecule microarray binding, fluorescence 635/667; higher = more signal.
Experiment [16] concerns wheat germ agglutinin (Triticum aestivum), Alexa647-labelled. Briefly: wheat germ agglutinin binders on compound microarrays, profiling panel, artefact control for SMM control-protein annotation, biochemical, small-molecule microarray, 635/667 nm fluorescence (AID 1140).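 Also: score merges 667 nm feature emission with signal to noise over triplicate slides.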 Particulars: WGA-A647 binding, 635 nm fluorescence, higher = more signal.
Experiment [17] deals with Luciferin 4-monooxygenase (Photinus pyralis) (UniProt P08659). Briefly: firefly luciferase enzyme inhibitors, primary screen, biochemical, luminescence, purified enzyme, 2006 set (AID 1141).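 Also: cell-free assay with purified firefly luciferase at 100 ng per well in PBS; test concentration not given here.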 To be noted: SteadyGlo luminescence, 30 min, higher = more signal, called active from +8 up or from −8 down.

Active and inactive are the calls of the source.

Chain of Follistatin (Homo sapiens) (P19883 whole entry, looked up): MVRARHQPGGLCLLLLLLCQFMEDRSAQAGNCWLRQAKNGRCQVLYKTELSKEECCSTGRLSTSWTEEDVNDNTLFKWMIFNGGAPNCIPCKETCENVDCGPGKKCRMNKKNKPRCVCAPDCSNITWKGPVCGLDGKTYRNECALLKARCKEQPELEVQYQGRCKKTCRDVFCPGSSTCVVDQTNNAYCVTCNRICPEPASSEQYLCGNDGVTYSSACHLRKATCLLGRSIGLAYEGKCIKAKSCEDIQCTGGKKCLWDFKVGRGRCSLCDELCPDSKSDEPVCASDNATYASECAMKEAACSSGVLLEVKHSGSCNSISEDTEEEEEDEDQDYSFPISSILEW
Chain of Luciferin 4-monooxygenase (Photinus pyralis) (P08659 whole entry, looked up): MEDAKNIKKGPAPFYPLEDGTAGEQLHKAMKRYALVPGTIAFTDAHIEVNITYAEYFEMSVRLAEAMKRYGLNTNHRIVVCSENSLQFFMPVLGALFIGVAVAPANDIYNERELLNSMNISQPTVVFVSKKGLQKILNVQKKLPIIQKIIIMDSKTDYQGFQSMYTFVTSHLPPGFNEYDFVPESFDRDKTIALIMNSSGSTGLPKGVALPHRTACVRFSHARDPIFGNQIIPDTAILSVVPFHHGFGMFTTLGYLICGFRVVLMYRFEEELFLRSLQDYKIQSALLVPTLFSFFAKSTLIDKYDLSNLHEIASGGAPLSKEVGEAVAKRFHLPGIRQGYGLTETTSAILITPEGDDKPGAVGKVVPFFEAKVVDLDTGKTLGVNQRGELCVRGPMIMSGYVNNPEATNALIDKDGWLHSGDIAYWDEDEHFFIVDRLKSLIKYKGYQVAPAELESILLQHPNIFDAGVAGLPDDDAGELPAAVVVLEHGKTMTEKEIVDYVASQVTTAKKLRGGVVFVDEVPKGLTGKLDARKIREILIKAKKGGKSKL
Chain of Albumin (Bos taurus) (P02769 whole entry, looked up): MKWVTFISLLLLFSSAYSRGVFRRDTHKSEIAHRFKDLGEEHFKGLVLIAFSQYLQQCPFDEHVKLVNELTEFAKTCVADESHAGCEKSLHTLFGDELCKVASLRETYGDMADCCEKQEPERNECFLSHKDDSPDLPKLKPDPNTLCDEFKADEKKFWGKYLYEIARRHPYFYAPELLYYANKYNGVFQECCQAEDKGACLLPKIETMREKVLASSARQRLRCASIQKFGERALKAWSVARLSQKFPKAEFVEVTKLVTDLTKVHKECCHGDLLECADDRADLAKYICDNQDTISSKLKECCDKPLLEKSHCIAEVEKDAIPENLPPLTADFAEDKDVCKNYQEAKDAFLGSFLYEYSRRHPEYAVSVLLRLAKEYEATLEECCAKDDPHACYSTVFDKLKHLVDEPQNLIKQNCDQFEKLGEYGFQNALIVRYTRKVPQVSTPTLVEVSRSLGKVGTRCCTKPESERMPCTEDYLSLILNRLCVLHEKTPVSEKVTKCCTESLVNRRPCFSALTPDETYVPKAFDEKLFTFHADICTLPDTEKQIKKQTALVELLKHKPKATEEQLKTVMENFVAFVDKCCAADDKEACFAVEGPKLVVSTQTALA
Chain of Fibroblast growth factor 2 (Homo sapiens) (P09038 whole entry, looked up): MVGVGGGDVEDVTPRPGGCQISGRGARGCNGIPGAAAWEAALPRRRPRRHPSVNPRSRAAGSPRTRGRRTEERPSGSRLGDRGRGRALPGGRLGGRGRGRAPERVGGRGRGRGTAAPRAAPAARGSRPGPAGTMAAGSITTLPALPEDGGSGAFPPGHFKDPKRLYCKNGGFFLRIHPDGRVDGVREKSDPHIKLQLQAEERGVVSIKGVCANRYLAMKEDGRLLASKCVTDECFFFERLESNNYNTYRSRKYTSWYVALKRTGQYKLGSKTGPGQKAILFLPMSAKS
Chain of Concanavalin-A (Canavalia ensiformis) (P02866 whole entry, looked up): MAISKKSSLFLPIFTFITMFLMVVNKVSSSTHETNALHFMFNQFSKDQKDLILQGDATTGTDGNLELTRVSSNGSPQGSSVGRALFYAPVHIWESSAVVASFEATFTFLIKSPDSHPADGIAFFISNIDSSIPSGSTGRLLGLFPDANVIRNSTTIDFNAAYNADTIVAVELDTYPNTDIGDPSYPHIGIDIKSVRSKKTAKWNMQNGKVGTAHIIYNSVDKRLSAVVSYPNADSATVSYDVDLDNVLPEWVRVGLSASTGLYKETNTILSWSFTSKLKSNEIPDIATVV
Chain of Focal adhesion kinase 1 (Homo sapiens) (Q05397 whole entry, looked up): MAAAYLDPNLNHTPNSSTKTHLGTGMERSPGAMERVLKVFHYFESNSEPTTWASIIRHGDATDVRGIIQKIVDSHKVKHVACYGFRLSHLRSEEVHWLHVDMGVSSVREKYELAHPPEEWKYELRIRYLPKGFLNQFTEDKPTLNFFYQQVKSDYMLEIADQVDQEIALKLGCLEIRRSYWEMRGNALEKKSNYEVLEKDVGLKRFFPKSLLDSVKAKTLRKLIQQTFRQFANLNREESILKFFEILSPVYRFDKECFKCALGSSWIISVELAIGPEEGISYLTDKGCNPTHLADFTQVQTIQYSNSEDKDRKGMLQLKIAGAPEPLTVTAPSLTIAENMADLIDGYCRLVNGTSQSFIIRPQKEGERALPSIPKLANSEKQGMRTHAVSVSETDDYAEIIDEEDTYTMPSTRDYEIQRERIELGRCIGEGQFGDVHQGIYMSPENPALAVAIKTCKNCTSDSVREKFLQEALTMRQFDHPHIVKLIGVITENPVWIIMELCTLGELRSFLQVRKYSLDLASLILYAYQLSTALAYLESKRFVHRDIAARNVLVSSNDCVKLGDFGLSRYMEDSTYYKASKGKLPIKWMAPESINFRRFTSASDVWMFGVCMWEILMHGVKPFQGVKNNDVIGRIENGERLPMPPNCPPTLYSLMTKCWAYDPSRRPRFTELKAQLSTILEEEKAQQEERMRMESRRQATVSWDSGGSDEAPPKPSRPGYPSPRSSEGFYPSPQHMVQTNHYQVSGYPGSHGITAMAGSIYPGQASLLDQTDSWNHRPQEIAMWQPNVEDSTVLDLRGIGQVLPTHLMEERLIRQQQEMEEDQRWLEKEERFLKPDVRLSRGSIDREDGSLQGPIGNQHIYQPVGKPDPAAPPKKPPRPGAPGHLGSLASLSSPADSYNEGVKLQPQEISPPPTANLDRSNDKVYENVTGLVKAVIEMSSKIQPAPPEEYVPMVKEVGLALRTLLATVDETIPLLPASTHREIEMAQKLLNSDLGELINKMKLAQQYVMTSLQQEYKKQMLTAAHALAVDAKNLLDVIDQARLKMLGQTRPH

As to `O=C1C2C=CC(C(O)c3c(F)cccc3Cl)N(Nc3ccccc3F)C2C(=O)N1c1ccccc1` (stereo not given), the composite z-score with Albumin (Bos taurus) was 0.913; in experiment [2], 0.185; in [3] it was -0.0216; in experiment [4], 0.691; in experiment [5], 1.67; in experiment [6], 0.497. Moreover, the composite z-score in the experiment on Sam68 (KHDRBS1) was 1.21; in [7], -0.534; in [8], 0.972; in [9], 0.236; in experiment [10], 1.23; in [11], 0.631. Besides, the composite z-score in experiment [12] was 0.926; in experiment [13], 1.09; in [14], 0.793; in the experiment on Lefty1 it was -0.199; in experiment [16], 0.702. The composite Z-score in experiment [1] was -0.145 (inactive). Besides, the z-score is 0.353 in experiment [15] and -0.059 (inactive) in experiment [17].

Turning to `C=C(C(=O)CC[C@H](OC(C)=O)c1ccccc1OCCO)C(C)C`, the composite z-score in the experiment with Albumin (Bos taurus) is 0.0421; in experiment [2], 0.029; in [3], -0.0325; in experiment [4], -0.371; in [5], -0.754; in experiment [6] it was 1.87. In addition, the composite z-score in the experiment on Sam68 (KHDRBS1) is -0.4; in [7], -0.163; in [8], -0.104; in [9], -0.29; in experiment [10] it was -0.936; in [11], -0.385. The composite z-score was -0.262 in experiment [12]; 1.25 in [13]; 0.38 in experiment [14]; 0.696 with Lefty1; -0.209 in experiment [16]. The composite Z-score in experiment [1] was -0.361 (inactive). Moreover, the z-score in experiment [15] is -1.25; in experiment [17], 0.168 (inactive).

For the compound `C=CCNC(=O)[C@H]1[C@@H]2C(=O)O[C@@H](c3ccccc3)[C@@H](c3ccccc3)N2[C@@H](c2ccc(O)cc2)[C@]12C(=O)Nc1ccc(C#CCCO)cc12`, the composite z-score was 0.138 with Albumin (Bos taurus); -0.112 in [2]; -0.198 in [3]; 0.656 in experiment [4]; -0.0099 in experiment [5]; 0.75 in experiment [6]. Also, the composite z-score in the experiment with Sam68 (KHDRBS1) is -0.319; in experiment [7], -0.559; in experiment [8], -0.065; in experiment [9], -0.0591; in experiment [10], -0.338; in experiment [11], 0.459. Moreover, the composite z-score in experiment [12] is -0.297; in [13], 0.265; in experiment [14], -0.869; in the experiment with Lefty1, 0.358; in experiment [16], -0.48. Moreover, the composite Z-score in experiment [1] is -0.157 (inactive). Also, the z-score in experiment [15] was 0.0152; in [17], 0.361 (inactive).

For `[N-]=[N+]=Nc1ccccc1C[C@@]1(C(=O)N2CCCCC2)N=C(c2ccc(OCCCO)cc2)O[C@@H]1c1ccccc1`, the composite z-score with Albumin (Bos taurus) worked out at 0.782; in [2], 0.107; in [3] it was 0.111; in experiment [4], 0.398; in [5], 2.37; in [6] it was 0.677. The composite z-score in the experiment on Sam68 (KHDRBS1) is 1.22; in [7], -0.687; in experiment [8], 1.12; in [9], 1.63; in [10] it was 1.2; in experiment [11], 0.98. Also, the composite z-score in experiment [12] is 0.95; in [13], 0.72; in experiment [14], 0.11; in the experiment on Lefty1, -0.322; in experiment [16], 1.31. Moreover, the composite Z-score in [1] is 0.219 (inactive). Moreover, the z-score in [15] is 1.13; in [17], -2.98 (inactive).

For `COc1cc(OC)c(C(O)C2C=CC3C(=O)NC(=O)C3N2Nc2ccccn2)cc1Br` (stereo not given), the composite z-score in the experiment with Albumin (Bos taurus) was -0.257; in experiment [2], -0.0026; in experiment [3], -0.0598; in experiment [4] it was 0.819; in [5], 0.973; in experiment [6], 0.487. The composite z-score with Sam68 (KHDRBS1) is 0.755; in experiment [7] it was 1.02; in experiment [8], 0.747; in experiment [9], 2.02; in experiment [10] it was 0.683; in experiment [11], 0.124. The composite z-score in experiment [12] was determined as 0.368; in experiment [13], 0.573; in experiment [14], 0.562; with Lefty1, 0.483; in experiment [16], 0.0687. For the same compound, the composite Z-score in [1] was 0.172 (inactive). Besides, the z-score in [15] is 0.0938; in [17] it was -1.36 (inactive).

Regarding `CN(C)CCCCCCNC(=O)[C@@H]1C[C@@H]2C(=O)N[C@@H](CCCC[N+](C)(C)C)C(=O)N2[C@@H]1c1ccc(O)cc1`, the composite z-score with Albumin (Bos taurus) is -0.793; in experiment [2], 0.164; in experiment [3], -0.231; in experiment [4], 0.797; in experiment [5], 0.125; in experiment [6] it was 0.246. The composite z-score in the experiment with Sam68 (KHDRBS1) was 0.794; in experiment [7] it was 0.918; in [8], 0.898; in experiment [9], 0.486; in experiment [10], -0.396; in experiment [11] it was 0.678. Besides, the composite z-score is -0.335 in experiment [12]; 0.82 in experiment [13]; 0.825 in [14]; 0.798 with Lefty1; 0.427 in experiment [16]. Further, the composite Z-score in experiment [1] was 1.56 (inactive). Moreover, the z-score was -0.147 in experiment [15] and -0.882 (inactive) in experiment [17].

(Values after PubChem BioAssay.)
